# Source: PubChem BioAssay AID1159580 (chemical genetic matrix, 2015)
# About 2,000 (36%) of roughly 5,500 compounds were called active. Not shown: some 18% with an inconclusive outcome. The list shows a part of the results. Unmarked numbers belong to inactive results. No stated cut-off is given here; in the data, active means normalized growth mostly below about 0.91 (no sharp cut-off); inconclusive means no clear call, values can overlap the other calls; inactive means mostly above about 0.92.
# Experiment: chemical genetic growth profiling, strain panel (AID 1159580);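 further: tested at 20 µM; growth read once vehicle control cultures reached saturation at 30 °C; 1 = growth at the plate median or of vehicle wells; lower values mean less growth of the strain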
# Settings: growth OD
smiles,measurement,setting,value
CC(C)=CCc1c(O)cc2oc(C)cc(=O)c2c1O,normalized growth,"S. cerevisiae deletion strains, locus YJR043C, strain POL32, active compounds read low",0.847 (active)
same,normalized growth,"S. cerevisiae deletion strains, locus YJR066W, strain TOR1, active compounds read low",0.941
same,normalized growth,"S. cerevisiae deletion strains, locus YJR075W, strain HOC1, active compounds read low",1.03
same,normalized growth,"S. cerevisiae deletion strains, locus YKL009W, strain mrt4, active compounds read low",0.974
same,normalized growth,"S. cerevisiae deletion strains, locus YKL068W, active compounds read low",0.982
same,normalized growth,"S. cerevisiae deletion strains, locus YKL085W, strain MDH1 (second series), active compounds read low",0.983
same,normalized growth,"S. cerevisiae deletion strains, locus YKL085W, strain MDH1, active compounds read low",0.983
same,normalized growth,"S. cerevisiae deletion strains, locus YKL160W, strain elf1, active compounds read low",0.963
same,normalized growth,"S. cerevisiae deletion strains, locus YKL190W, strain CNB1, active compounds read low",1
same,normalized growth,"S. cerevisiae deletion strains, locus YKR001C, strain vps1, active compounds read low",0.723 (active)
same,normalized growth,"S. cerevisiae deletion strains, locus YKR026C, strain gcn3, active compounds read low",0.977
same,normalized growth,"S. cerevisiae deletion strains, locus YKR091W, strain srl3, active compounds read low",0.98
same,normalized growth,"S. cerevisiae deletion strains, locus YLL001W, strain dnm1, active compounds read low",0.964
same,normalized growth,"S. cerevisiae deletion strains, locus YLL026W, active compounds read low",0.981
same,normalized growth,"S. cerevisiae deletion strains, locus YLL041C, strain sdh2, active compounds read low",0.979
same,normalized growth,"S. cerevisiae deletion strains, locus YLR027C, strain aat2, active compounds read low",0.983
same,normalized growth,"S. cerevisiae deletion strains, locus YLR039C, strain RIC1, active compounds read low",0.834
same,normalized growth,"S. cerevisiae deletion strains, locus YLR058C, strain SHM2, active compounds read low",0.966
same,normalized growth,"S. cerevisiae deletion strains, locus YLR102C, strain apc9, active compounds read low",0.987
same,normalized growth,"S. cerevisiae deletion strains, locus YLR113W, strain HOG1, active compounds read low",0.854 (active)
same,normalized growth,"S. cerevisiae deletion strains, locus YLR221C, strain rsa3, active compounds read low",0.95
same,normalized growth,"S. cerevisiae deletion strains, locus YLR258W, strain gsy2, active compounds read low",0.97
same,normalized growth,"S. cerevisiae deletion strains, locus YLR262C, strain YPT6 (second series), active compounds read low",0.781 (active)
same,normalized growth,"S. cerevisiae deletion strains, locus YLR268W, strain sec22, active compounds read low",0.939
same,normalized growth,"S. cerevisiae deletion strains, locus YLR320W, strain mms22, active compounds read low",0.961
same,normalized growth,"S. cerevisiae deletion strains, locus YLR330W, strain CHS5, active compounds read low",0.937
same,normalized growth,"S. cerevisiae deletion strains, locus YLR342W, strain FKS1, active compounds read low",0.974
same,normalized growth,"S. cerevisiae deletion strains, locus YLR357W, strain rsc2, active compounds read low",0.913
same,normalized growth,"S. cerevisiae deletion strains, locus YLR370C, strain arc18, active compounds read low",0.996
same,normalized growth,"S. cerevisiae deletion strains, locus YLR371W, strain rom2, active compounds read low",0.957
same,normalized growth,"S. cerevisiae deletion strains, locus YLR384C, strain iki3, active compounds read low",0.976
same,normalized growth,"S. cerevisiae deletion strains, locus YLR418C, strain cdc73, active compounds read low",0.898
same,normalized growth,"S. cerevisiae deletion strains, locus YML016C, strain PPZ1, active compounds read low",0.997
same,normalized growth,"S. cerevisiae deletion strains, locus YML032C, strain rad52, active compounds read low",0.907
same,normalized growth,"S. cerevisiae deletion strains, locus YML120C, strain ndi1, active compounds read low",0.98
same,normalized growth,"S. cerevisiae deletion strains, locus YML124C, strain tub3, active compounds read low",0.985
same,normalized growth,"S. cerevisiae deletion strains, locus YMR058W, strain fet3, active compounds read low",0.946
same,normalized growth,"S. cerevisiae deletion strains, locus YMR078C, strain ctf18, active compounds read low",0.994
same,normalized growth,"S. cerevisiae deletion strains, locus YMR125W, strain sto1, active compounds read low",0.981
same,normalized growth,"S. cerevisiae deletion strains, locus YMR129W, active compounds read low",0.98
same,normalized growth,"S. cerevisiae deletion strains, locus YMR205C, strain PFK2, active compounds read low",0.954
same,normalized growth,"S. cerevisiae deletion strains, locus YMR223W, strain ubp8, active compounds read low",0.931
same,normalized growth,"S. cerevisiae deletion strains, locus YMR231W, strain pep5, active compounds read low",0.981
same,normalized growth,"S. cerevisiae deletion strains, locus YMR263W, strain SAP30, active compounds read low",0.992
same,normalized growth,"S. cerevisiae deletion strains, locus YMR307W, strain GAS1, active compounds read low",0.549 (active)
same,normalized growth,"S. cerevisiae deletion strains, locus YNL067W, strain RPL9B, active compounds read low",1.01
same,normalized growth,"S. cerevisiae deletion strains, locus YNL071W, strain lat1, active compounds read low",0.975
same,normalized growth,"S. cerevisiae deletion strains, locus YNL153C, strain GIM3, active compounds read low",0.932
same,normalized growth,"S. cerevisiae deletion strains, locus YNL183C, strain NPR1, active compounds read low",0.91
same,normalized growth,"S. cerevisiae deletion strains, locus YNL209W, strain ssb2, active compounds read low",0.996
same,normalized growth,"S. cerevisiae deletion strains, locus YNL233W, strain BNI4, active compounds read low",0.926
same,normalized growth,"S. cerevisiae deletion strains, locus YNL248C, strain rpa49, active compounds read low",0.968
same,normalized growth,"S. cerevisiae deletion strains, locus YNL250W, strain rad50, active compounds read low",0.993
same,normalized growth,"S. cerevisiae deletion strains, locus YNL271C, strain bni1, active compounds read low",0.98
same,normalized growth,"S. cerevisiae deletion strains, locus YNL298W, strain CLA4, active compounds read low",0.954
same,normalized growth,"S. cerevisiae deletion strains, locus YNL307C, strain MCK1, active compounds read low",0.989
same,normalized growth,"S. cerevisiae deletion strains, locus YNL322C, strain KRE1 (second series), active compounds read low",0.964
same,normalized growth,"S. cerevisiae deletion strains, locus YNR049C, strain mso1, active compounds read low",0.964
same,normalized growth,"S. cerevisiae deletion strains, locus YNR052C, strain pop2, active compounds read low",1
same,normalized growth,"S. cerevisiae deletion strains, locus YOL012C, strain htz1",1.24
same,normalized growth,"S. cerevisiae deletion strains, locus YOL147C, strain pex11, active compounds read low",0.954
same,normalized growth,"S. cerevisiae deletion strains, locus YOR001W, strain rrp6, active compounds read low",0.981
same,normalized growth,"S. cerevisiae deletion strains, locus YOR061W, strain CKA2, active compounds read low",0.955
same,normalized growth,"S. cerevisiae deletion strains, locus YOR069W, strain VPS5, active compounds read low",0.987
same,normalized growth,"S. cerevisiae deletion strains, locus YOR070C, strain gyp1, active compounds read low",0.983
same,normalized growth,"S. cerevisiae deletion strains, locus YOR080W, strain dia2, active compounds read low",1
same,normalized growth,"S. cerevisiae deletion strains, locus YOR083W, strain WHI5, active compounds read low",0.947
same,normalized growth,"S. cerevisiae deletion strains, locus YOR106W, strain vam3, active compounds read low",0.934
same,normalized growth,"S. cerevisiae deletion strains, locus YOR136W, strain idh2, active compounds read low",0.979
same,normalized growth,"S. cerevisiae deletion strains, locus YOR144C, strain elg1, active compounds read low",0.965
same,normalized growth,"S. cerevisiae deletion strains, locus YOR184W, strain ser1, active compounds read low",0.829 (active)
same,normalized growth,"S. cerevisiae deletion strains, locus YOR231W, strain MKK1, active compounds read low",0.958
same,normalized growth,"S. cerevisiae deletion strains, locus YOR265W, strain rbl2, active compounds read low",0.971
same,normalized growth,"S. cerevisiae deletion strains, locus YOR270C, strain vph1, active compounds read low",1.08
same,normalized growth,"S. cerevisiae deletion strains, locus YOR290C, strain snf2, active compounds read low",0.939
same,normalized growth,"S. cerevisiae deletion strains, locus YOR316C, strain cot1, active compounds read low",0.997
same,normalized growth,"S. cerevisiae deletion strains, locus YPL051W, strain arl3, active compounds read low",0.952
same,normalized growth,"S. cerevisiae deletion strains, locus YPL055C, strain LGE1, active compounds read low",0.945
same,normalized growth,"S. cerevisiae deletion strains, locus YPL078C, strain atp4, active compounds read low",0.966
same,normalized growth,"S. cerevisiae deletion strains, locus YPL106C, strain sse1, active compounds read low",0.978
same,normalized growth,"S. cerevisiae deletion strains, locus YPL240C, strain hsp82, active compounds read low",0.982
same,normalized growth,"S. cerevisiae deletion strains, locus YPL256C, strain CLN2, active compounds read low",1.01
same,normalized growth,"S. cerevisiae deletion strains, locus YPR119W, strain clb2, active compounds read low",0.995
same,normalized growth,"S. cerevisiae deletion strains, locus YPR141C, strain kar3, active compounds read low",1
same,normalized growth,"S. cerevisiae deletion strains, locus YPR163C, strain tif3, active compounds read low",0.975
same,normalized growth,"S. cerevisiae deletion strains, locus YPR167C, strain met16, active compounds read low",0.956
same,normalized growth,"S. cerevisiae deletion strains, strain wtn01, active compounds read low",0.891 (active)
same,normalized growth,"S. cerevisiae strains, strain wild type, active compounds read low",0.922
